Inconclusive results are not listed. Activity calls are given as the source filed them. Unless noted, calls follow the shape of the dose curve; as a rule, active = well fitted curve in the direction sought with a large enough effect in the repeat runs; inconclusive = weak or mixed curves; inactive = no such curve, though single readings can be large; an effect the other way counts as inactive or inconclusive.
Experiments:
[1] = qHTS assay to identify small molecule agonists of the estrogen related receptor (ERR) signaling pathway from Tox21 library (AID 1224849; calls by dose curve; also: nearly all actives have a fitted effect of over 15% in size)
Method in brief: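 ERR reporter cell line (NTP) seeded, rested 6 h at 37 C/5% CO2, then pinned with Tox21 compounds in DMSO. After 18 h at 37 C, ONE-Glo luciferase luminescence was read following 30 min at room temperature.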

[2] = qHTS RealTime-Glo MT Cell Viability Assay in HepG2 cells - 24 hour (AID 1224867); also: nearly all actives have a fitted effect of over 50% in size
Method in brief: (§1)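 Compound treatment began 5 h after plating HepG2 cells (600/well) with NanoLuc luciferase and prosubstrate. Plates stayed at 37 C for 40 h; luminescence was captured at six time points, 0 h through 40 h.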

[3] = A CellTox Green Cytotoxicity Assay to monitor cytotoxicity in HEK293 cells - 0 hour (AID 1224869); also: nearly all actives have a fitted effect of over 50% in size
Method in brief: (§2)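 HEK293 cells premixed with CellTox Green dye were seeded at 600 cells/well and left 5 h at 37 C/5% CO2 before pin transfer of 23 nL compound in DMSO. Fluorescence from dye bound to dead-cell DNA was read during 40 h treatment.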

[4] = qHTS RealTime-Glo MT Cell Viability Assay in HepG2 cells - 40 hour (AID 1224870); also: nearly all actives have a fitted effect of over 50% in size
Method in brief: (§3)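 Real-time viability: cells seeded at 600 per well together with NanoLuc and cell-permeant prosubstrate, compounds added after 5 h incubation. Luminescence tracked at 0, 8, 16, 24, 32 and 40 h of exposure.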

[5] = A CellTox Green Cytotoxicity Assay to monitor cytotoxicity in HEK293 cells - 40 hour (AID 1224871); also: nearly all actives have a fitted effect of over 45% in size
Method in brief: as §2

[6] = qHTS RealTime-Glo MT Cell Viability Assay in HEK293 cells - 16 hour (AID 1224872); also: top concentration of the series differs between compounds; nearly all actives have a fitted effect of over 50% in size
Method in brief: (§4)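 Quantitative high-throughput screen of the Tox21 10K library in HEK293: cells and RealTime-Glo reagents plated together, compound added at 5 h, luminescence monitored through 40 h at 37 C.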

[7] = qHTS RealTime-Glo MT Cell Viability Assay in HepG2 cells - 8 hour (AID 1224873); also: nearly all actives have a fitted effect of over 55% in size
Method in brief: as §3

[8] = qHTS RealTime-Glo MT Cell Viability Assay in HEK293 cells - 40 hour (AID 1224874); details: RealTime-Glo luminescence; max response: active compounds read low; also: nearly all actives have a fitted effect of over 50% in size; also: potency is read from the fitted curve at half-maximal effect
Method in brief: (§5)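 HEK293 cells mixed with RealTime-Glo reagents (NanoLuc plus cell-permeant prosubstrate) at 600 cells/well, preincubated 5 h at 37 C/5% CO2, then given 23 nL compound in DMSO. Nonlytic luminescence from viable cells was read at 0, 8, 16, 24, 32 and 40 h.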

[9] = A CellTox Green Cytotoxicity Assay to monitor cytotoxicity in HEK293 cells - 24 hour (AID 1224875); also: series mostly up to about 77 µM; nearly all actives have a fitted effect of over 45% in size
Method in brief: as §2

[10] = A CellTox Green Cytotoxicity Assay to monitor cytotoxicity in HepG2 cells - 16 hour (AID 1224876); also: nearly all actives have a fitted effect of over 45% in size; also: potency is read from the fitted curve at half-maximal effect
Method in brief: (§6)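 HepG2 cells were seeded together with the CellTox Green dye at 600 cells/well, left 5 h at 37 C/5% CO2, then given compounds in DMSO. Fluorescence from dye bound to dead-cell DNA was read repeatedly over 40 h of treatment at 37 C.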

[11] = qHTS RealTime-Glo MT Cell Viability Assay in HepG2 cells - 32 hour (AID 1224877); also: nearly all actives have a fitted effect of over 55% in size
Method in brief: as §1

[12] = A CellTox Green Cytotoxicity Assay to monitor cytotoxicity in HepG2 cells - 40 hour (AID 1224879); also: nearly all actives have a fitted effect of over 40% in size; also: potency is read from the fitted curve at half-maximal effect
Method in brief: as §6

[13] = A CellTox Green Cytotoxicity Assay to monitor cytotoxicity in HEK293 cells - 32 hour (AID 1224881); also: nearly all actives have a fitted effect of over 40% in size
Method in brief: as §2

[14] = A CellTox Green Cytotoxicity Assay to monitor cytotoxicity in HEK293 cells - 8 hour (AID 1224884); also: nearly all actives have a fitted effect of over 35% in size
Method in brief: as §2

[15] = qHTS RealTime-Glo MT Cell Viability Assay in HepG2 cells - 16 hour (AID 1224885); also: nearly all actives have a fitted effect of over 50% in size
Method in brief: as §1

[16] = A CellTox Green Cytotoxicity Assay to monitor cytotoxicity in HepG2 cells - 24 hour (AID 1224878); also: nearly all actives have a fitted effect of over 45% in size; also: potency is read from the fitted curve at half-maximal effect
Method in brief: as §6

[17] = qHTS RealTime-Glo MT Cell Viability Assay in HEK293 cells - 0 hour (AID 1224880)
Method in brief: as §5

[18] = A CellTox Green Cytotoxicity Assay to monitor cytotoxicity in HepG2 cells - 0 hour (AID 1224882); also: nearly all actives have a fitted effect of over 35% in size
Method in brief: as §6

[19] = A CellTox Green Cytotoxicity Assay to monitor cytotoxicity in HepG2 cells - 32 hour (AID 1224883); also: nearly all actives have a fitted effect of over 50% in size; also: potency is read from the fitted curve at half-maximal effect
Method in brief: as §6

[20] = qHTS RealTime-Glo MT Cell Viability Assay in HEK293 cells - 32 hour (AID 1224868); also: nearly all actives have a fitted effect of over 50% in size; also: potency is read from the fitted curve at half-maximal effect
Method in brief: as §4
% is scaled to controls: 0 for no effect and ±100 for the full control effect.

C[C@@H]1C[C@H]2[C@@H]3C[C@H](F)C4=CC(=O)C=C[C@]4(C)[C@@]3(F)[C@@H](O)C[C@]2(C)[C@@]1(O)C(=O)CO
inactive: outcome [1] | outcome [2] | Potency [3] | outcome [4] | Potency [5] | Potency [6] | outcome [7] | max response [8] -1.4% | Potency [9] | Potency [10] | outcome [11] | Potency [12] | Potency [13] | Potency [14] | outcome [15]

CCCCCCCCCOCC1CO1 (centres undefined)
inactive: outcome [1] | outcome [2] | outcome [4] | Potency [5] | Potency [6] | outcome [7] | Potency [9] | Potency [10] | outcome [11] | Potency [16] | Potency [12] | outcome [17] | Potency [13] | Potency [18] | Potency [19] | Potency [14] | outcome [15]

CC(=O)c1ccc2c(c1)CCCC2
inactive: outcome [1] | outcome [2] | Potency [20] | Potency [3] | Potency [5] | Potency [6] | outcome [7] | max response [8] -1.61% | Potency [9] | Potency [10] | outcome [11] | Potency [16] | Potency [12] | outcome [17] | Potency [13] | Potency [18] | Potency [19] | Potency [14] | outcome [15]

CCCCCCCCCCC
inactive: outcome [1] | outcome [2] | Potency [3] | outcome [4] | Potency [5] | Potency [6] | outcome [7] | max response [8] -0.764% | Potency [9] | Potency [10] | outcome [11] | Potency [16] | Potency [12] | outcome [17] | Potency [13] | Potency [18] | Potency [19] | Potency [14] | outcome [15]

NS(=O)(=O)c1ccccc1OC(F)(F)F
inactive: outcome [1] | outcome [2] | Potency [3] | outcome [4] | Potency [5] | Potency [6] | outcome [7] | max response [8] 6.21% | Potency [9] | Potency [10] | outcome [11] | Potency [16] | Potency [12] | Potency [13] | Potency [18] | Potency [19] | Potency [14] | outcome [15]

CN(C)CCOCCN(C)CCO
inactive: outcome [1] | outcome [2] | Potency [3] | outcome [4] | Potency [5] | Potency [6] | outcome [7] | max response [8] -7.32% | Potency [9] | Potency [10] | outcome [11] | Potency [16] | Potency [12] | outcome [17] | Potency [13] | Potency [18] | Potency [19] | Potency [14] | outcome [15]

COc1ccc(NS(=O)(=O)c2ccc(N)cc2)nn1
inactive: outcome [1] | outcome [2] | Potency [20] | outcome [4] | Potency [5] | Potency [6] | outcome [7] | max response [8] 3.44% | Potency [9] | Potency [10] | outcome [11] | Potency [16] | Potency [12] | outcome [17] | Potency [13] | Potency [18] | Potency [19] | Potency [14] | outcome [15]

CN=C(NC#N)NCCSCc1csc(N=C(N)N)n1
inactive: outcome [1] | outcome [2] | Potency [3] | outcome [4] | Potency [5] | Potency [6] | outcome [7] | max response [8] 1.73% | Potency [9] | Potency [10] | outcome [11] | Potency [16] | Potency [12] | outcome [17] | Potency [13] | Potency [18] | Potency [19] | Potency [14] | outcome [15]

CCc1nccnc1C
inactive: outcome [1] | outcome [2] | Potency [20] | outcome [4] | Potency [5] | Potency [6] | outcome [7] | max response [8] 6.93% | Potency [9] | Potency [10] | outcome [11] | Potency [16] | Potency [12] | outcome [17] | Potency [13] | Potency [18] | Potency [19] | Potency [14] | outcome [15]

CCCCCCCCCCCCCCCC(=O)NCCO
active: Potency [10] 8.49 µM | Potency [16] 8.49 µM | Potency [12] 8.49 µM | Potency [19] 9.52 µM
inactive: outcome [1] | outcome [2] | Potency [20] | Potency [3] | Potency [5] | Potency [6] | outcome [7] | max response [8] -2.85% | outcome [11] | outcome [17] | Potency [13] | Potency [14] | outcome [15]

CCCCCCCCCCCCCCCCCCN(C)C
inactive: outcome [1] | outcome [2] | Potency [20] | Potency [3] | outcome [4] | Potency [6] | outcome [7] | max response [8] 0.677% | Potency [10] | outcome [11] | Potency [16] | Potency [12] | outcome [17] | Potency [18] | Potency [19] | outcome [15]

CC(=O)/C=C/c1ccco1
inactive: outcome [1] | outcome [2] | Potency [20] | Potency [3] | Potency [5] | Potency [6] | outcome [7] | max response [8] 7.79% | Potency [10] | outcome [11] | Potency [16] | Potency [12] | outcome [17] | Potency [13] | Potency [19] | outcome [15]

C[C@H](CCC(=O)NCC(=O)O)[C@H]1CC[C@H]2[C@@H]3[C@H](O)C[C@@H]4C[C@H](O)CC[C@]4(C)[C@H]3C[C@H](O)[C@]12C
inactive: outcome [1] | outcome [2] | Potency [3] | Potency [5] | outcome [7] | Potency [9] | Potency [10] | outcome [11] | Potency [16] | Potency [12] | outcome [17] | Potency [13] | Potency [18] | Potency [19] | Potency [14] | outcome [15]
active: Potency [20] 9.49 µM | Potency [8] 9.49 µM

CC(C)COC(=O)/C=C/c1ccccc1
inactive: outcome [1] | outcome [2] | Potency [20] | Potency [3] | outcome [4] | Potency [6] | outcome [7] | max response [8] -4.89% | Potency [9] | Potency [10] | outcome [11] | outcome [17] | Potency [18] | Potency [14] | outcome [15]

O=S(=O)(O)c1cc(O)ccc1O
inactive: outcome [1] | outcome [2] | Potency [20] | Potency [3] | Potency [5] | Potency [6] | outcome [7] | max response [8] 9.53% | Potency [9] | outcome [11] | outcome [17] | Potency [13] | Potency [18] | outcome [15]

O=C(O)/C=C/c1ccccc1
inactive: outcome [1] | outcome [2] | Potency [3] | outcome [4] | Potency [5] | Potency [6] | outcome [7] | max response [8] -8.08% | Potency [9] | Potency [10] | outcome [11] | Potency [16] | Potency [12] | outcome [17] | Potency [13] | Potency [18] | Potency [19] | Potency [14] | outcome [15]

From PubChem BioAssay (Tox21)
